The nature of experiment [1]: qHTS assay to identify small molecule agonists of the sonic hedgehog signaling (Shh) pathway (AID 1259368).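 Note: NIH/3T3-derived 3T3Gli1-Luc cells carrying a stable Gli1-driven firefly luciferase reporter; series mostly up to about 92 µM; nearly all actives have a fitted effect of over 15% in size.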 An outline of the steps:
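A Gli1 transcriptional response element controlled firefly luciferase in 3T3Gli1-Luc cells. Compounds and a positive control were added 4 hr after plating, and cells were incubated a further 24 hr at 37 C before luminescence detection.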

Experiment [2] deals with Estrogen receptor beta (Homo sapiens) (UniProt Q92731). Put plainly: qHTS assay to identify small molecule agonists of the estrogen receptor beta (ER-beta) signaling pathway (AID 1259377; active = well fitted activation curve with a large enough effect in the signal ratio in the repeat runs, not every such curve was filed as active; the % refers to the signal ratio). In a few lines:
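Ratiometric beta-lactamase FRET read-out came after 2 h substrate loading at room temperature. It followed 16 h compound treatment at 37C of GripTite HEK293T cells carrying a UAS-bla reporter, plated in 2% charcoal-stripped FBS medium.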

Experiment [3] has the same target. Nature of the experiment: qHTS assay to identify small molecule antagonists of the estrogen receptor beta (ER-beta) signaling pathway (AID 1259378; active = well fitted inhibition curve with a large enough effect in the signal ratio in the repeat runs, not every such curve was filed as active; the % refers to the signal ratio; note: potency is the fitted concentration of half-maximal effect). An outline of the steps:
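Antagonist mode: compounds added to beta-lactamase reporter HEK293T ER-beta-UAS cells stimulated with E2 (1nM final), 16 hr at 37C. LiveBLAzer B/G FRET substrate, 2 hours room temperature, fluorescence read-out.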
(In general: qHTS replaces the single test concentration by a dilution series.)

The nature of experiment [4]: qHTS assay to identify small molecule agonists of the androgen receptor (AR) signaling pathway in the presence of an antagonist - cell viability counter screen (AID 1259379; active = well fitted curve in the direction sought with a large enough effect in the repeat runs; an effect the other way counts as inactive or inconclusive;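 note: MDA-kb2 human breast cancer cells carrying an MMTV luciferase reporter; series mostly up to about 92 µM; nearly all actives have a fitted effect of over 25% in size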). An outline of the steps: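 Seed MDA-kb2 at 3,000 cells/well; incubate 5 hr, 37C, 0% CO2. Add nilutamide to 3.0uM final, then pin compounds at 15 concentrations. Incubate 16 hr. Add CellTiter-Fluor at 15 hr, read fluorescence after 1 hr.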

A short description of experiment [5]: qHTS assay to identify small molecule antagonists of the estrogen receptor beta (ER-beta) signaling pathway - cell viability counter screen (AID 1259382; active = well fitted curve in the direction sought with a large enough effect in the repeat runs; an effect the other way counts as inactive or inconclusive; note: nearly all actives have a fitted effect of over 55% in size; note: potency is the fitted concentration of half-maximal effect). In a few lines: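 In this multiplexed counter screen, cells were seeded at 2,000 per well in medium with 2% charcoal-stripped FBS and incubated 6 hr before compound and 1nM final E2 were added. Sixteen hours later, ATP-based luminescence reported viability.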

The target in experiment [6] is Estrogen receptor (Homo sapiens) (UniProt P03372). Put plainly: qHTS assay to identify small molecule agonists of the estrogen receptor alpha (ER-alpha) signaling pathway in the presence of an antagonist (AID 1259383). For activation: top concentration of the series differs between compounds. Note: nearly all actives have a fitted effect of over 15% in size. Note: potency is the fitted concentration of half-maximal effect. In a few lines:
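Stably transfected VM7Luc4E2 reporter cells, kept 5 days in charcoal-stripped serum, received ICI-182,780 at 10.0nM final before compound addition. Following 22hr incubation at 37C and 5% CO2, luciferase signal was read by luminescence.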

Experiment [7] in a line: qHTS assay to identify small molecule agonists or antagonists of the thyroid stimulating hormone receptor (TSHR) signaling pathway - wild type cell line counter screen (AID 1259384). In a few lines: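 Counter screen in untransfected Hek293: compounds (15-point titration, triplicate) plus phosphodiesterase inhibitor Ro20-1724 added after 18 h plating; 30 min RT. Intracellular cAMP via competitive d2/cryptate immunoassay, 1 h incubation.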

Experiment [8] is described as follows: qHTS assay to identify small molecule agonists of the estrogen receptor beta (ER-beta) signaling pathway - cell viability counter screen (AID 1259380; active = well fitted curve in the direction sought with a large enough effect in the repeat runs; an effect the other way counts as inactive or inconclusive; note: nearly all actives have a fitted effect of over 30% in size; note: potency is the fitted concentration of half-maximal effect). An outline of the steps:
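CellTiter-Glo read, 30 min RT, same wells as bla assay; cells ER-beta-UAS-bla HEK293T; 16 hr compound, 37C; medium 2% charcoal-stripped FBS.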

Experiment [9] has as its target Androgen receptor (Homo sapiens) (UniProt P10275). Put plainly: qHTS assay to identify small molecule agonists of the androgen receptor (AR) signaling pathway in the presence of an antagonist (AID 1259381). Note: nearly all actives have a fitted effect of over 15% in size. An outline of the steps: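 Test compounds at 15 concentrations were incubated for 16hr with MDA-kb2 reporter cells in presence of 3.0uM nilutamide (final). Signal: ONE-Glo luciferase luminescence.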

A short description of experiment [10]: qHTS assay to identify small molecule antagonists of the sonic hedgehog signaling (Shh) pathway (AID 1259369). Note: nearly all actives have a fitted effect of over 45% in size. An outline of the steps: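 For antagonist detection, the reporter line received test compounds together with conditioned medium, incubated 24hr at 37 C, 5% CO2, then luminescence was recorded following 30min room-temperature luciferase reagent incubation.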

Structures are written as SMILES. A number with no mark means an inactive call. Inconclusive results are not listed. Activity calls are given as the source filed them. Unless noted, calls come from the whole dose curve.

Sequence of Androgen receptor (Homo sapiens) (P10275 whole entry, looked up): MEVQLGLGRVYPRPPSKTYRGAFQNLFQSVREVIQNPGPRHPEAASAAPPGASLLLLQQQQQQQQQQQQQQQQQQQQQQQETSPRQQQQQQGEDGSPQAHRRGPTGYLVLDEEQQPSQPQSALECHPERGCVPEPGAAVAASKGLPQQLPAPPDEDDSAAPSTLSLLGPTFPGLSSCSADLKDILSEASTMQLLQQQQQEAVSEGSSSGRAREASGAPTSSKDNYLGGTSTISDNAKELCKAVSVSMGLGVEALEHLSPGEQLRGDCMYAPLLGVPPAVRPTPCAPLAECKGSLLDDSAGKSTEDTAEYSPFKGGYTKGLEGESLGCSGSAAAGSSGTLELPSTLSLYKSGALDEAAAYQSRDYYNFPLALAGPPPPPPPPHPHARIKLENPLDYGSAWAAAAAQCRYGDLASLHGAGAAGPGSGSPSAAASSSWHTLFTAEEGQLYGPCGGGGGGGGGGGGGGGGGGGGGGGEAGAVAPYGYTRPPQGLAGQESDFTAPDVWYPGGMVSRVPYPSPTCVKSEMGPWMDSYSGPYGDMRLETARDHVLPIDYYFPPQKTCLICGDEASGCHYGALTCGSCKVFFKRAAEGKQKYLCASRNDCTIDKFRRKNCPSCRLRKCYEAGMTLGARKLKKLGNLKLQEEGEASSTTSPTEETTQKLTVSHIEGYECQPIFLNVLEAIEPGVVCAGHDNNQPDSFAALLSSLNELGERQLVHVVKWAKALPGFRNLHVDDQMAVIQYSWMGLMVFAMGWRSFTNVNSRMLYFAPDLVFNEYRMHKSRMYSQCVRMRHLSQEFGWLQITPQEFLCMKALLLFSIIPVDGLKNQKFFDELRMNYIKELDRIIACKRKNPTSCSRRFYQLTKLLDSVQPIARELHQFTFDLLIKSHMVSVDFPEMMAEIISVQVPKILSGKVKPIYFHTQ
Sequence of Estrogen receptor beta (Homo sapiens) (Q92731 whole entry, looked up): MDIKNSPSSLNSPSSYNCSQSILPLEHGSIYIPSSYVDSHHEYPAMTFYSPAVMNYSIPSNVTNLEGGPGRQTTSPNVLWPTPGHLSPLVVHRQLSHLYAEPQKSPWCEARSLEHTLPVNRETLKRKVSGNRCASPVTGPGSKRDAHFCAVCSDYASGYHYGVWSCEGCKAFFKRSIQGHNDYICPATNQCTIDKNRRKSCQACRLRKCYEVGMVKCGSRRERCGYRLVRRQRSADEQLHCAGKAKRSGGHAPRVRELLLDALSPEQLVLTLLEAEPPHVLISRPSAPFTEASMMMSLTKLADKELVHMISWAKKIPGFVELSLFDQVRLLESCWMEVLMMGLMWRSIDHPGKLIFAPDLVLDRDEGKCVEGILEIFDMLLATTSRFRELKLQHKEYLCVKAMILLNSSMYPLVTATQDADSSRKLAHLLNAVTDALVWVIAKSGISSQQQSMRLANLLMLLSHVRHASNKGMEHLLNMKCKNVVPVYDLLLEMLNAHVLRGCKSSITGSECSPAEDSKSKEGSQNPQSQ
Sequence of Estrogen receptor (Homo sapiens) (P03372 whole entry, looked up): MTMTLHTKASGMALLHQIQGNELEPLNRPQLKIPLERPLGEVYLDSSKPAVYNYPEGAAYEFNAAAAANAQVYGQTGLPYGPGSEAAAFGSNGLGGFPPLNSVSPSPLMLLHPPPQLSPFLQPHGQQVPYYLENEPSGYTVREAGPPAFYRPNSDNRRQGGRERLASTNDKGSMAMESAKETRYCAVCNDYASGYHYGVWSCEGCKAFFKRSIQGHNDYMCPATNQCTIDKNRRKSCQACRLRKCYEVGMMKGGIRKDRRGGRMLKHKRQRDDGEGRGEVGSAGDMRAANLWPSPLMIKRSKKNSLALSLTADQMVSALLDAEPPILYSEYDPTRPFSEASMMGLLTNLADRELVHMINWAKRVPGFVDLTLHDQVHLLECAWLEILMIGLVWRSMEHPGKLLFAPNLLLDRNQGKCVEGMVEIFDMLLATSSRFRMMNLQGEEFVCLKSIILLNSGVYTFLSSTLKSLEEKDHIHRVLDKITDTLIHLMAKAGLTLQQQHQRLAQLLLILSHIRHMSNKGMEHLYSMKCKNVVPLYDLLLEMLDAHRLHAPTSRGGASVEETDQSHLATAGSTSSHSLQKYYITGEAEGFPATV

As for `O=[N+]([O-])C1(Br)COCOC1`, the Potency result in experiment [1], in experiment [2], in [3], in experiment [4], in experiment [5] and in [6] was “inactive” throughout. The Potency entry in [7] was “inactive”.

For the compound `CC(=O)OCC(=O)[C@@]1(OC(C)=O)[C@@H](C)C[C@H]2[C@@H]3C[C@H](F)C4=CC(=O)C=C[C@]4(C)[C@@]3(F)[C@@H](O)C[C@@]21C`, the Potency entry in experiment [1], in experiment [2], in experiment [3], in experiment [4], in experiment [5] and in [7] was “inactive” each time.

For `CCN(CC)CC(=O)Nc1c(C)cccc1C(=O)OC`, the Potency entry in [1], in [3], in experiment [4], in experiment [8], in [5] and in experiment [6] was “inactive” throughout. The Potency result in experiment [7] was “inactive”.

Regarding `CCO[Si](C)(CCCOCC1CO1)OCC` (stereo not drawn), the Potency result in experiment [1], in experiment [2], in experiment [4], in [8], in experiment [5] and in experiment [6] was “inactive” in each case. The Potency result in [7] was “inactive”.

Turning to `Nc1c(Cl)cc(Cl)cc1[N+](=O)[O-]`, the Potency result in [1], in [3], in experiment [4], in experiment [8], in [9] and in experiment [5] was “inactive” in each case. In addition, the Potency result in [6] and in experiment [7] was “inactive” throughout.

As for `CCNc1nc(N)nc(Cl)n1`, the Potency entry in [1], in experiment [2], in [3], in experiment [4], in experiment [8] and in experiment [5] was “inactive” each time. Besides, in [7], the Potency result was “inactive”.

For `CC1=C2[C@@H]([C@H](C)CC[C@H]2/C=C(\C)C(=O)O)[C@H](O)C1`, the Potency result in experiment [1], in [2], in [3], in experiment [4], in experiment [5] and in experiment [6] was “inactive” each time. The Potency entry in experiment [7] was “inactive”.

As to `Cc1oc(=O)oc1COC(=O)[C@@H]1N2C(=O)[C@@H](NC(=O)[C@H](N)c3ccccc3)[C@H]2SC1(C)C`, the Potency entry in experiment [1], in [2], in experiment [3], in experiment [4], in [9] and in experiment [5] was “inactive” throughout. The Potency entry in experiment [6] and in experiment [7] was “inactive” each time.

As to `CCSC(=O)N(CC)CC`, the Potency result in experiment [1], in experiment [2], in experiment [4], in experiment [8], in [5] and in experiment [6] was “inactive” throughout. Further, in experiment [7], the Potency entry was “inactive”.

In the case of `COc1cc(OC)c2ccc(=O)oc2c1`, the Potency result in experiment [1], in [3], in experiment [4], in experiment [8], in [9] and in experiment [5] was “inactive” each time. Further, the Potency result in experiment [6] and in experiment [7] was “inactive” in each case.

Turning to `CCN(CC)CCOc1ccccc1C(=O)CCc1ccccc1`, the Potency entry in experiment [1], in [2], in experiment [3], in experiment [4], in experiment [6] and in experiment [7] was “inactive” in each case. For the same compound, in [8], the Potency is 21.1 µM (active).

Regarding `CCN(CC)CCNC(=O)c1cc(Cl)c(N)cc1OC`, the Potency result in experiment [1], in experiment [2], in experiment [3], in experiment [4], in experiment [5] and in experiment [6] was “inactive” in each case. The Potency entry in [7] is “inactive”.

For `CCC(=O)OCc1ccc(OC)cc1`, the Potency result in [1], in experiment [2], in experiment [3], in experiment [4], in experiment [8] and in experiment [5] was “inactive” in each case. Also, the Potency result in experiment [7] was “inactive”.

For `CC(C)(C)C(O)/C=C/c1ccc2c(c1)OCO2` (stereo not drawn), the Potency entry in [1], in experiment [3], in experiment [4], in [8], in [5] and in experiment [6] was “inactive” throughout. Moreover, the Potency entry in [7] is “inactive”.

For the compound `COC(=O)C1=C(C)NC(C)=C(C(=O)OC(C)(C)CN(C)CCC(c2ccccc2)c2ccccc2)C1c1cccc([N+](=O)[O-])c1` (stereo not drawn), the Potency result in experiment [1], in [2], in experiment [8], in experiment [9], in [5] and in experiment [6] was “inactive” in each case. Besides, in experiment [7], the Potency result is “inactive”.

Regarding `O=C(O)c1cc(Cl)cc(Cl)c1O`, the Potency entry in [1], in experiment [2], in experiment [4], in experiment [9], in experiment [5] and in experiment [7] was “inactive” each time.

For the compound `C[C@@H]1C[C@H]2[C@@H]3CCC4=CC(=O)C=C[C@]4(C)[C@@]3(F)[C@@H](O)C[C@]2(C)[C@@]1(O)C(=O)COP(=O)(O)O`, the Potency result in [1], in experiment [2], in experiment [3], in [4], in [5] and in experiment [6] was “inactive” each time. For the same compound, the Potency entry in experiment [7] was “inactive”.

Regarding `CCCCCCC(O)CCCCCCCCCCC(=O)OC` (stereo not drawn), the Potency entry in experiment [1], in [2], in experiment [3], in experiment [4] and in [7] was “inactive” each time.

In the case of `C=C(C)C(=O)OCCC(F)(F)C(F)(F)C(F)(F)C(F)(F)C(F)(F)C(F)(F)F`, the Potency entry in [1], in experiment [3], in experiment [4], in experiment [8], in experiment [5] and in experiment [6] was “inactive” in each case. Further, in experiment [7], the Potency entry is “inactive”.

Turning to `CC[C@H]1OC(=O)[C@H](C)[C@@H](O[C@H]2C[C@@](C)(OC)[C@@H](O)[C@H](C)O2)[C@H](C)[C@@H](O[C@@H]2O[C@H](C)C[C@H](N(C)C)[C@H]2O)[C@](C)(O)C[C@@H](C)CN(C)[C@H](C)[C@@H](O)[C@]1(C)O`, the Potency result in experiment [1], in [3], in experiment [4], in experiment [5], in [6] and in experiment [7] was “inactive” each time.

Take `COc1ccc(/C=C/C(=O)c2ccc(OC)cc2OC)cc1`: the Potency entry in [1], in experiment [4], in experiment [5] and in [7] was “inactive” throughout.

On to `O=C(/C=C/c1ccc([N+](=O)[O-])cc1)c1ccccc1`, for which the Potency entry in experiment [1], in experiment [5], in [6] and in experiment [7] was “inactive” in each case.

As for `O=C1c2ccccc2C(=O)c2c(O)ccc(O)c21`, the Potency entry in experiment [1], in experiment [8] and in experiment [5] was “inactive” in each case.

On to `c1ccc(CNc2ncnc3c2ncn3C2CCCCO2)cc1` (stereo not drawn), for which the Potency entry in [10], in experiment [4] and in experiment [5] was “inactive” each time. Besides, the Potency in experiment [6] is 7.7 µM (active).

Regarding `CCC1CCC(CCC(=O)O)C1` (stereo not drawn), the Potency entry in experiment [1], in experiment [4] and in experiment [7] was “inactive” throughout.

In the case of `O=C(O)CCC(=O)c1ccc(-c2ccccc2)cc1`, the Potency entry in [1], in experiment [4], in experiment [8], in experiment [9], in [5] and in [7] was “inactive” throughout.

Take `CCCCCCOC(=O)CCCCC`: the Potency entry in experiment [1], in [3], in experiment [4], in [5] and in [7] was “inactive” each time.

Take `O[C@@H](CNC[C@H](O)[C@H]1CCc2cc(F)ccc2O1)[C@@H]1CCc2cc(F)ccc2O1`: the Potency result in [1], in experiment [6] and in [7] was “inactive” in each case. Besides, the Potency in experiment [3] is 8.41 µM (active); in experiment [8], 11.9 µM (active); in experiment [5], 21.1 µM (active).
